Data reported in the supplement of paper PMC10849652.
Targets with a hit are over-represented here; the source holds about 7,900 in all. About 0.6% of all pairs of compound and target were hits.

compound: CC1=C(C=C(C=C1)NC(=O)C2=CC(=CC=C2)C(C)(C)C#N)NC3=CC4=C(C=C3)N=CN(C4=O)C; assay: log2 fold change, soluble protein after heating vs DMSO (PISA); higher = thermal stabilisation; K562 cells, 10 uM, 30 min; active = over 0.2 and 3.5 SD of the protein, either way, in both replicates (recomputed)
In short: (§1)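 Soluble protein was defined as the supernatant after 21,000xg for 90 min. It came from K562 cells at 2×10^6 cells/mL given 10 μM compound for 30 min, heated in aliquots for 3 min across 48°C-58°C, pooled, and extracted in PBS with 0.5% NP-40 at 4°C, and was quantified by TMTpro 16plex LC-MS/MS with equalised channel sums. Thermal stability against control samples, from duplicates, is reported as log2 fold change.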

Sequence of UniProt P55795 (P55795 whole entry, looked up): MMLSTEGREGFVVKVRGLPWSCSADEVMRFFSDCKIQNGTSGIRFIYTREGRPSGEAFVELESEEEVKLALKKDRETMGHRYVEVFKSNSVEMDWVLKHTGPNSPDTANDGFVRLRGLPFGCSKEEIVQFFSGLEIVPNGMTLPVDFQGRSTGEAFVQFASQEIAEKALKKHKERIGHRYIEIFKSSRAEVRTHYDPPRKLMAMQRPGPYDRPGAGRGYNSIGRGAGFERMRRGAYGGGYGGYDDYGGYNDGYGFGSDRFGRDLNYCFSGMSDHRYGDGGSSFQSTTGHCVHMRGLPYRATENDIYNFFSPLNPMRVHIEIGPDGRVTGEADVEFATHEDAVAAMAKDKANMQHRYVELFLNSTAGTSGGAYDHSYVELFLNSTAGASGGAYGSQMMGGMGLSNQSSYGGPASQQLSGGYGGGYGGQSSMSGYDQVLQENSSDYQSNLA
Sequence of UniProt P36969 (P36969 whole entry, looked up): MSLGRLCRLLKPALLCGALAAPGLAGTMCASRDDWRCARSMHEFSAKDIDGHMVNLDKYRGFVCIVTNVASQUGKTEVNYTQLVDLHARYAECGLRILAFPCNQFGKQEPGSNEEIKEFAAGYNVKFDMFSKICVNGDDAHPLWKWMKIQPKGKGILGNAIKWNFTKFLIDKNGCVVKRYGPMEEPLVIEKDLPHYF
Sequence of UniProt Q13547 (Q13547 whole entry, looked up): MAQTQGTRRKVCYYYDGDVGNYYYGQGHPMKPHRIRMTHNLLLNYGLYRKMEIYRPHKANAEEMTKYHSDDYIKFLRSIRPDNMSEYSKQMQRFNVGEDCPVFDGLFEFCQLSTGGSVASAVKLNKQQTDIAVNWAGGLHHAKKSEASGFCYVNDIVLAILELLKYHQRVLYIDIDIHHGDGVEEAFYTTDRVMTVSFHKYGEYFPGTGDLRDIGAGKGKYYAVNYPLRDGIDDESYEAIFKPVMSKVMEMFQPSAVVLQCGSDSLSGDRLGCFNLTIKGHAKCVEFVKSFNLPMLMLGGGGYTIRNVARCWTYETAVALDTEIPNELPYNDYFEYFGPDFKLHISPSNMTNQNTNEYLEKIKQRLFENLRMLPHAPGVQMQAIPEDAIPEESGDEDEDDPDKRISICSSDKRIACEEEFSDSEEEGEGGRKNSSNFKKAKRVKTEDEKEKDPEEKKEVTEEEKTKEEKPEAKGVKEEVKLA
Sequence of UniProt O14976 (O14976 whole entry, looked up): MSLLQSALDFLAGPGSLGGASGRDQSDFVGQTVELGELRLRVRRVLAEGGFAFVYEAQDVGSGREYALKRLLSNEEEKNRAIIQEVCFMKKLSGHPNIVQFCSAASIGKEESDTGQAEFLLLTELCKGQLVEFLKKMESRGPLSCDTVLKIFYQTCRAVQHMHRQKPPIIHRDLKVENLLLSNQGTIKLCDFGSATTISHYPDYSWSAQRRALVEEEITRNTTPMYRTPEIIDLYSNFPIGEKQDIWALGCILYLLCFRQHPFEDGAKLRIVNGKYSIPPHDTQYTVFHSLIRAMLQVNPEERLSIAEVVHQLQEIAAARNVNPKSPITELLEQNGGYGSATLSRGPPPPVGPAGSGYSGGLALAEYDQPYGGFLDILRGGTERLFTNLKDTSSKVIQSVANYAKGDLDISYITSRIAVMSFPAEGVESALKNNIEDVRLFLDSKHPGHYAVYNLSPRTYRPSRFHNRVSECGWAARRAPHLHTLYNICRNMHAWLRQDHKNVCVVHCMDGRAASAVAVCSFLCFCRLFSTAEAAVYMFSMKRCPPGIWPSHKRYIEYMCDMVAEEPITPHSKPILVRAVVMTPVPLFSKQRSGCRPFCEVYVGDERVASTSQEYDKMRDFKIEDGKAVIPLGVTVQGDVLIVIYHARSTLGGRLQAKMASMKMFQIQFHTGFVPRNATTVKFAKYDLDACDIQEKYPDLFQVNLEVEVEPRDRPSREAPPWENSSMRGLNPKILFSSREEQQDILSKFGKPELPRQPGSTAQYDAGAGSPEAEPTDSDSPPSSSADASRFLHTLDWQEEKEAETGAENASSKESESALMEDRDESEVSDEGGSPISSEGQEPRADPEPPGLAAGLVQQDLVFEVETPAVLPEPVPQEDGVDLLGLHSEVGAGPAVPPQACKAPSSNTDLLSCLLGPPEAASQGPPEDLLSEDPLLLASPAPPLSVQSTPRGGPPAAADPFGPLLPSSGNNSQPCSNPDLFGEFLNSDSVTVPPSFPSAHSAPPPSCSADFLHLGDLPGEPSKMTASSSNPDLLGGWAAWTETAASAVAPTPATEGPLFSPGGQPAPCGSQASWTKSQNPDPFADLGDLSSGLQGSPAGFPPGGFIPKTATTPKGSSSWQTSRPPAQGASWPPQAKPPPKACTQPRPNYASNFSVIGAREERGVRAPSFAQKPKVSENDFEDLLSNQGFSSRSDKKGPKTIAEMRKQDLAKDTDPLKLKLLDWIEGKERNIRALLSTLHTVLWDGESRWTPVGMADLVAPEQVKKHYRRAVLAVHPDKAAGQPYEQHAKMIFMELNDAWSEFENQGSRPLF
Sequence of UniProt P39748 (P39748 whole entry, looked up): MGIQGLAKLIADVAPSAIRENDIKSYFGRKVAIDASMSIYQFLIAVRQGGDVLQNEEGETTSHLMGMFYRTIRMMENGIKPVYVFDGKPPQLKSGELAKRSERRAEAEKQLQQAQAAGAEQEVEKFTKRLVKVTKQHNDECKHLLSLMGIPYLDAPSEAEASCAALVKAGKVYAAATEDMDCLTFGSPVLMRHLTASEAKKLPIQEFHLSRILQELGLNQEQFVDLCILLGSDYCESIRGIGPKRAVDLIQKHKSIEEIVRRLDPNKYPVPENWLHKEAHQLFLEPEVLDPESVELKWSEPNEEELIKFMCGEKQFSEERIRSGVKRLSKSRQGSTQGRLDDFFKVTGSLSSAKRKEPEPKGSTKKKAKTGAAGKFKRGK
Sequence of UniProt Q8NCW6 (Q8NCW6 whole entry, looked up): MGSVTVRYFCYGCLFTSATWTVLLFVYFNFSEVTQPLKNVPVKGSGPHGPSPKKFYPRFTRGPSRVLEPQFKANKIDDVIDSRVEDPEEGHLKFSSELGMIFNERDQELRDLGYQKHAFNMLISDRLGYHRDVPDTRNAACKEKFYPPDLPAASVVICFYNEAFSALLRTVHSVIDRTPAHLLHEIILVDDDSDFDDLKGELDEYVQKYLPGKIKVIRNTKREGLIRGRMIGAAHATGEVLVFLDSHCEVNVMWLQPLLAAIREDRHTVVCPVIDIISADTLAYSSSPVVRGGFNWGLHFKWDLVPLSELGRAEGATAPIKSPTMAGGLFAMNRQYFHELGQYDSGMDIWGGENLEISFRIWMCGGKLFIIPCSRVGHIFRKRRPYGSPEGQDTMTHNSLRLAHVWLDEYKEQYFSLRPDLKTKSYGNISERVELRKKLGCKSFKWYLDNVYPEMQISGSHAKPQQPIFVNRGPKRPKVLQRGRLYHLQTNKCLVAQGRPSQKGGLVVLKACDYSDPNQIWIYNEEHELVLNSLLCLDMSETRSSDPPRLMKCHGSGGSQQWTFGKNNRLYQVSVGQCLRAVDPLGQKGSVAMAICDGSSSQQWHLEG
Sequence of UniProt Q92769 (Q92769 whole entry, looked up): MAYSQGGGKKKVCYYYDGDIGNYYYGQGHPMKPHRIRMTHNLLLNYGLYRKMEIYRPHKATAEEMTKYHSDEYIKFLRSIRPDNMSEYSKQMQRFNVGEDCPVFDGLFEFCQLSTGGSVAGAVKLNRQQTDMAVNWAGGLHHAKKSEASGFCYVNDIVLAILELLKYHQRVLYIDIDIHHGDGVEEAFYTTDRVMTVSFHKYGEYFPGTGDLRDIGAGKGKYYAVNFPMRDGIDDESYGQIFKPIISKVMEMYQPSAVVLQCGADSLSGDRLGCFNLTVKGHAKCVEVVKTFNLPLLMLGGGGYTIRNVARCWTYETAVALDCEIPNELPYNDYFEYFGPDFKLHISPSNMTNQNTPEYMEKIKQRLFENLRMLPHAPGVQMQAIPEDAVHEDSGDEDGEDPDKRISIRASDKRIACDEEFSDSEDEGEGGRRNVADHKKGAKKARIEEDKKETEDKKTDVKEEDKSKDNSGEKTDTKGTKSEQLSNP
Sequence of UniProt Q8N2G8 (Q8N2G8 whole entry, looked up): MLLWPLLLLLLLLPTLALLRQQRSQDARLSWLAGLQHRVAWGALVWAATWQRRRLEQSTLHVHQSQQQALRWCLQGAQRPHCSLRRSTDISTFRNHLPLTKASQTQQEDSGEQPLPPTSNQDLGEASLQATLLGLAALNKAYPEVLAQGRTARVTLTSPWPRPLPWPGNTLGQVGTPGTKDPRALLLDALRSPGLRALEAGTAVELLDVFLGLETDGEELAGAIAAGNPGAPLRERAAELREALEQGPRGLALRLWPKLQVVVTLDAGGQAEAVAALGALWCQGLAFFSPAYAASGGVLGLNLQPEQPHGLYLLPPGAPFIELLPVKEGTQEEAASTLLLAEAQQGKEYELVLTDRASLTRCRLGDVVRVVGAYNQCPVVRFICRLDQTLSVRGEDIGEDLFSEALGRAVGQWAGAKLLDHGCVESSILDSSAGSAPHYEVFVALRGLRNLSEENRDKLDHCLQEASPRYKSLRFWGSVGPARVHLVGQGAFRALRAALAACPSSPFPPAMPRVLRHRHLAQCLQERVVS
Sequence of UniProt P22570 (P22570 whole entry, looked up): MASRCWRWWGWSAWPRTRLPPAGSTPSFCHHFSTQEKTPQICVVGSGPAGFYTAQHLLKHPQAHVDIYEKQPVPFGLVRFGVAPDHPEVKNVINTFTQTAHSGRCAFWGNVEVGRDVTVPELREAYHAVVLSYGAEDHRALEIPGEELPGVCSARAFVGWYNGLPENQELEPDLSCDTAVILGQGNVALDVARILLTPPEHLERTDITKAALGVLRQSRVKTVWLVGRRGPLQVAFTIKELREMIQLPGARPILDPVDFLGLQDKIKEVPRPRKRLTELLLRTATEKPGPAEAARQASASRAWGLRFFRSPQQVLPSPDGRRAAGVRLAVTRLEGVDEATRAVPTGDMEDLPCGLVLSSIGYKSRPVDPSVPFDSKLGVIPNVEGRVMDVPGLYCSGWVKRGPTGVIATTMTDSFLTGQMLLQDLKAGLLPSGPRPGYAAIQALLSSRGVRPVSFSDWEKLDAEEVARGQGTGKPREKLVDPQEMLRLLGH

Target	log2 fold change
FAT1 (UniProt Q14517)	-0.036 (inactive)
GAB2 (UniProt Q9UQC2)	-0.053 (inactive)
GLCCI1 (UniProt Q86VQ1)	0.037 (inactive)
FANCI (UniProt Q9NVI1)	0.012 (inactive)
GALNT11 (UniProt Q8NCW6)	0.011 (inactive)
FDPS (UniProt P14324)	-0.061 (inactive)
HDAC1 (UniProt Q13547)	-0.11 (inactive)
HDAC2 (UniProt Q92769)	-0.051 (inactive)
HDAC7 isoform 5 (UniProt Q8WUI4)	-0.01 (inactive)
GEMIN2 (UniProt O14893)	-0.073 (inactive)
HPCAL1 (UniProt P37235)	-0.022 (inactive)
FCHO1 (UniProt O14526)	0.103 (inactive)
HIP1R (UniProt O75146)	-0.028 (inactive)
HADHB (UniProt P55084)	0.19 (inactive)
GHDC (UniProt Q8N2G8)	-0.028 (inactive)
FEN1 (UniProt P39748)	0.018 (inactive)
GOPC (UniProt Q9HD26)	0.207 (inactive)
FDFT1 (UniProt P37268)	-0.008 (inactive)

Target	log2 fold change
GDE1 (UniProt Q9NZC3)	0.022 (inactive)
ICMT (UniProt O60725)	-0.048 (inactive)
GAK (UniProt O14976)	0.214 (inactive)
GSTP1 (UniProt P09211)	0.006 (inactive)
FOXO3 (UniProt O43524)	0.247 (inactive)
FDXR isoform 7 (UniProt P22570)	-0.011 (inactive)
HNRNPH2 (UniProt P55795)	0.064 (inactive)
GLIPR2 (UniProt Q9H4G4)	0.156 (inactive)
FIBP (UniProt O43427)	0.046 (inactive)
HNRNPC isoform 2 (UniProt P07910)	0.276 (inactive)
FBXO7 (UniProt Q9Y3I1)	-0.048 (inactive)
GPS2 (UniProt Q13227)	-0.13 (inactive)
GGA2 (UniProt Q9UJY4)	-0.015 (inactive)
GMEB1 (UniProt Q9Y692)	0.088 (inactive)
FANCD2 isoform 1 (UniProt Q9BXW9)	0.003 (inactive)
GPX4 (UniProt P36969)	-0.005 (inactive)
IFITM3 (UniProt Q01628)	-0.058 (inactive)

compound: CC1=C(C=C(C=C1)NC(=O)C2=CC(=CC=C2)N(C)C)NC(=O)C3=CC=C(C=C3)O; assay: as above
In short: as §1

Target	log2 fold change
FAT1 (UniProt Q14517)	-0.218 (inactive)
GAB2 (UniProt Q9UQC2)	-0.21 (inactive)
GLCCI1 (UniProt Q86VQ1)	0.104 (inactive)
FANCI (UniProt Q9NVI1)	0.018 (inactive)
GALNT11 (UniProt Q8NCW6)	0.049 (inactive)
FDPS (UniProt P14324)	-0.068 (inactive)
HDAC1 (UniProt Q13547)	-0.039 (inactive)
HDAC2 (UniProt Q92769)	-0.001 (inactive)
HDAC7 isoform 5 (UniProt Q8WUI4)	0.028 (inactive)
GEMIN2 (UniProt O14893)	0.033 (inactive)
HPCAL1 (UniProt P37235)	0.012 (inactive)
FCHO1 (UniProt O14526)	-0.023 (inactive)
HIP1R (UniProt O75146)	-0.053 (inactive)
HADHB (UniProt P55084)	-0.248 (inactive)
GHDC (UniProt Q8N2G8)	0.057 (inactive)
FEN1 (UniProt P39748)	-0.08 (inactive)
GOPC (UniProt Q9HD26)	0.018 (inactive)
FDFT1 (UniProt P37268)	0.01 (inactive)

Target	log2 fold change
GDE1 (UniProt Q9NZC3)	-0.004 (inactive)
ICMT (UniProt O60725)	-0.085 (inactive)
GAK (UniProt O14976)	0.038 (inactive)
GSTP1 (UniProt P09211)	-0.003 (inactive)
FOXO3 (UniProt O43524)	-0.039 (inactive)
FDXR isoform 7 (UniProt P22570)	-0.078 (inactive)
HNRNPH2 (UniProt P55795)	-0.027 (inactive)
GLIPR2 (UniProt Q9H4G4)	-0.152 (inactive)
FIBP (UniProt O43427)	-0.009 (inactive)
HNRNPC isoform 2 (UniProt P07910)	-0.074 (inactive)
FBXO7 (UniProt Q9Y3I1)	-0.028 (inactive)
GPS2 (UniProt Q13227)	-0.04 (inactive)
GGA2 (UniProt Q9UJY4)	0.033 (inactive)
GMEB1 (UniProt Q9Y692)	0.041 (inactive)
FANCD2 isoform 1 (UniProt Q9BXW9)	-0.007 (inactive)
GPX4 (UniProt P36969)	-0.068 (inactive)
IFITM3 (UniProt Q01628)	0.074 (inactive)
